# Reference: the supplement of paper PMC10849652
# The full data set covers some 8,800 targets. This sample favours those with a hit. About 0.5% of all pairs of compound and target were hits.
# Tests used:
# Assay in all cases: log2 fold change, soluble protein after heating vs DMSO (PISA); higher = thermal stabilisation; K562 lysate, 10 uM; active = over 0.2 and 3.5 SD of the protein, either way, in both replicates (recomputed)
# [1] = compound: NCC(=O)Nc1ccc(-n2nc(C(F)(F)F)cc2-c2ccc3c(ccc4ccccc43)c2)cc1
# Method in brief: (§1)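 Dounce homogenisation of K562 pellets in PBS pH 7.4 with 1 mM MgCl2 produced a crude extract, used at 1 mg/mL protein. Exposure to 10 μM compound lasted 30 min, and aliquots were then heated for 3 min across 48°C-58°C, pooled and brought to 0.5% NP-40 at 4°C. The supernatant after 21,000xg for 90 min was quantified by TMTpro 16plex LC-MS/MS with channel sums equalised. Duplicate values are given as log-two fold change in thermal stability relative to solvent controls.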
# [2] = compound: O=C(CCCCCCC(=O)Nc1ccccc1)NO [vorinostat]
# Method in brief: as §1
# [3] = compound: O=C(O)c1ccc2c(c1)nc(Nc1cccc(Cl)c1)c1ccncc12 [silmitasertib]
# Method in brief: as §1
# [4] = compound: O=C1NC(=O)C(c2cnc3ccccn23)=C1c1cn2c3c(cc(F)cc13)CN(C(=O)N1CCCCC1)CC2
# Method in brief: as §1
# [5] = compound: c1cn2cc(-c3ccc4cn[nH]c4c3)nc(Nc3ccc(N4CCOCC4)cc3)c2n1 [entospletinib]
# Method in brief: as §1
# Sequence of UniProt Q9UPW6 (Q9UPW6 whole entry, looked up): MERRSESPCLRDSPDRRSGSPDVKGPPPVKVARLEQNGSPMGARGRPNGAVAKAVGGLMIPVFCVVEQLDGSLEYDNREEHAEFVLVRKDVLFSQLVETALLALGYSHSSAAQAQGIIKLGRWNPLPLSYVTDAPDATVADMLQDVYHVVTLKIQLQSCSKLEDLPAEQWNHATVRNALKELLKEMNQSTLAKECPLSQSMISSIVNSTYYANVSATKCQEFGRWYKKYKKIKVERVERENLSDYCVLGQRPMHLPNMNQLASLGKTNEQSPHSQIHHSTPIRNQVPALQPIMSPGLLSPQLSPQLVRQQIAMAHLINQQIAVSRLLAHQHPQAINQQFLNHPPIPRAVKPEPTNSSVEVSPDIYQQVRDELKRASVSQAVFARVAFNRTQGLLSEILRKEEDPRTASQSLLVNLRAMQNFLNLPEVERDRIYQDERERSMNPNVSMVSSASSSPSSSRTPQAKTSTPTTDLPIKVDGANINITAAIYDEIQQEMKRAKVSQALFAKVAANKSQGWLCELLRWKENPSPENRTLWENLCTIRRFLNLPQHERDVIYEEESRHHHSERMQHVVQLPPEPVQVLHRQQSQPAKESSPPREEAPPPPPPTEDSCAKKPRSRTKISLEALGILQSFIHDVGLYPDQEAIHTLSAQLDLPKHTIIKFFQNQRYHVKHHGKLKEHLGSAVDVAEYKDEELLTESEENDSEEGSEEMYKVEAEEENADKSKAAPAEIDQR
# Sequence of UniProt P40938 (P40938 whole entry, looked up): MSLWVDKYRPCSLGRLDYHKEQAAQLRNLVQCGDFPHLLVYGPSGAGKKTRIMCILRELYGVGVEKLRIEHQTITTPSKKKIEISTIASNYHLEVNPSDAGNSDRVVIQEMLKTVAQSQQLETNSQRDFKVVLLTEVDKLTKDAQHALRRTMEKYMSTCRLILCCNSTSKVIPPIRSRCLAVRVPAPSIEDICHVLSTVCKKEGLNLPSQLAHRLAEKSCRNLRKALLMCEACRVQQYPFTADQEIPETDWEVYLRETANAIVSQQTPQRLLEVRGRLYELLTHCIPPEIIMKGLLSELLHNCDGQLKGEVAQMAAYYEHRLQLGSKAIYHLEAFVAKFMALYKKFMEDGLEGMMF
# Sequence of UniProt Q9UQR0 (Q9UQR0 whole entry, looked up): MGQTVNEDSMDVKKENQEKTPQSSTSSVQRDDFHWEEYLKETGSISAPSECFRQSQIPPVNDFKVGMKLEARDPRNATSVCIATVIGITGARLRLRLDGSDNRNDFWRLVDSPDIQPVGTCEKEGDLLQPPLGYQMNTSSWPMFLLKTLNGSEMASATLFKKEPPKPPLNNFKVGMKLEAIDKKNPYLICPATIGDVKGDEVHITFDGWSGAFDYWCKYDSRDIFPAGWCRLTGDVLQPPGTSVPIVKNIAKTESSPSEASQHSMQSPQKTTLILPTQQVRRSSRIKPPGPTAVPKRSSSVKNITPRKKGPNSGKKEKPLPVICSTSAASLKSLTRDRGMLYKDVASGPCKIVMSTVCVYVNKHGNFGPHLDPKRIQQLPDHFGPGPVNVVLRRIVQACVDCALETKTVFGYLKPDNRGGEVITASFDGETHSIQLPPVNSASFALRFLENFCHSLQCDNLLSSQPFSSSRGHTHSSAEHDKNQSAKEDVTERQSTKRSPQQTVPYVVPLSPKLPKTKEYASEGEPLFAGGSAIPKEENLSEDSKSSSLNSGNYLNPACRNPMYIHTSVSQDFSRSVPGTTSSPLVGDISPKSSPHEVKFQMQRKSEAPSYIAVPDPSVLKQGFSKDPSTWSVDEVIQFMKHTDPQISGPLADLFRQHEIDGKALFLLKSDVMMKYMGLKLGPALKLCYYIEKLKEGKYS
# Sequence of UniProt Q9Y4B4 (Q9Y4B4 whole entry, looked up): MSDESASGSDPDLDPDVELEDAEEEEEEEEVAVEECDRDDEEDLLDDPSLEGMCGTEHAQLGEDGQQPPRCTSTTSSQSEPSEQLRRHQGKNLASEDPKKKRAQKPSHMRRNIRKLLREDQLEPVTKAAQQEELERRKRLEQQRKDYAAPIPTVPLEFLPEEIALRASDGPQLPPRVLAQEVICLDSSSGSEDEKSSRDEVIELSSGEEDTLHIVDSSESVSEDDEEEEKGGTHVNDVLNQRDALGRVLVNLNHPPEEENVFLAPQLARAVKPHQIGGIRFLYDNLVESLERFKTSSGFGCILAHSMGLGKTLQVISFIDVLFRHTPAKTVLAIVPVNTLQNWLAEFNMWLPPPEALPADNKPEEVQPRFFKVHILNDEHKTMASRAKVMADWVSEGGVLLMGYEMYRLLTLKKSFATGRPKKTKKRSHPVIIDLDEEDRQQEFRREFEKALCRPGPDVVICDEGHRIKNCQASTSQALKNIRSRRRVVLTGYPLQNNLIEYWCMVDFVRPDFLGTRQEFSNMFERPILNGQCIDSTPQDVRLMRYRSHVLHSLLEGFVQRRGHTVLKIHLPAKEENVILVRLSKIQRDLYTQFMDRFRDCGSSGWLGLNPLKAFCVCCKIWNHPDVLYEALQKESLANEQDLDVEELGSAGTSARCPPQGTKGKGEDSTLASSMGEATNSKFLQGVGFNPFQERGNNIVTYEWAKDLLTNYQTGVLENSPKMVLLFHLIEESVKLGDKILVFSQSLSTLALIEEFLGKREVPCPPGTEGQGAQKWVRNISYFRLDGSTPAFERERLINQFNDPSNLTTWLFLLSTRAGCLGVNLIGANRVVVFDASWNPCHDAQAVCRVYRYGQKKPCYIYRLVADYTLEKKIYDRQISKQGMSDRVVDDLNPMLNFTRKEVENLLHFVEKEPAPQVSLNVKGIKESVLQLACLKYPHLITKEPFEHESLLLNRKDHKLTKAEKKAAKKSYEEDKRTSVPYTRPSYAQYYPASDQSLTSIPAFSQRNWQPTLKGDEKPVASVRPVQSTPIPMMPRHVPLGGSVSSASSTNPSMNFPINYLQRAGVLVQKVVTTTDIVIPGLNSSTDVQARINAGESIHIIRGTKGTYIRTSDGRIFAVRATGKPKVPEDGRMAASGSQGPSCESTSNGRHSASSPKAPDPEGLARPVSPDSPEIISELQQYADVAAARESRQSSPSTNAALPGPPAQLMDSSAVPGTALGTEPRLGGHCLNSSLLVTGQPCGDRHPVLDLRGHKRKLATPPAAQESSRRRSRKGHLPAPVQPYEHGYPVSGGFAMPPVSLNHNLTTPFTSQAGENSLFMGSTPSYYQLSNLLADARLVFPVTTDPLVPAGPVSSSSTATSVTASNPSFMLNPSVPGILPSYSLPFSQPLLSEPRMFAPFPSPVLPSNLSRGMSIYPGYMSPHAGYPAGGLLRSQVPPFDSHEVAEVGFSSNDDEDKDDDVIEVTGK
# Sequence of UniProt Q9H974 (Q9H974 whole entry, looked up): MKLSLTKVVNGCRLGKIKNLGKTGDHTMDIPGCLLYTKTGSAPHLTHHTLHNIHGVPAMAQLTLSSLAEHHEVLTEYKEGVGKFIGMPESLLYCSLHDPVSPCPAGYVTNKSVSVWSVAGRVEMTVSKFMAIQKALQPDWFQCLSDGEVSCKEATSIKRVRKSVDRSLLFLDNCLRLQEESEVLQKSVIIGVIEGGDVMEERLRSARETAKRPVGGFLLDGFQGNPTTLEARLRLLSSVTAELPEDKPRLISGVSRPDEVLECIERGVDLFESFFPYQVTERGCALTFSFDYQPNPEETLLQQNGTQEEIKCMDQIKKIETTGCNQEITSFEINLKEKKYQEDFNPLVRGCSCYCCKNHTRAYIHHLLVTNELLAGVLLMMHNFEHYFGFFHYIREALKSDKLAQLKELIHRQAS
# Sequence of UniProt Q99708 (Q99708 whole entry, looked up): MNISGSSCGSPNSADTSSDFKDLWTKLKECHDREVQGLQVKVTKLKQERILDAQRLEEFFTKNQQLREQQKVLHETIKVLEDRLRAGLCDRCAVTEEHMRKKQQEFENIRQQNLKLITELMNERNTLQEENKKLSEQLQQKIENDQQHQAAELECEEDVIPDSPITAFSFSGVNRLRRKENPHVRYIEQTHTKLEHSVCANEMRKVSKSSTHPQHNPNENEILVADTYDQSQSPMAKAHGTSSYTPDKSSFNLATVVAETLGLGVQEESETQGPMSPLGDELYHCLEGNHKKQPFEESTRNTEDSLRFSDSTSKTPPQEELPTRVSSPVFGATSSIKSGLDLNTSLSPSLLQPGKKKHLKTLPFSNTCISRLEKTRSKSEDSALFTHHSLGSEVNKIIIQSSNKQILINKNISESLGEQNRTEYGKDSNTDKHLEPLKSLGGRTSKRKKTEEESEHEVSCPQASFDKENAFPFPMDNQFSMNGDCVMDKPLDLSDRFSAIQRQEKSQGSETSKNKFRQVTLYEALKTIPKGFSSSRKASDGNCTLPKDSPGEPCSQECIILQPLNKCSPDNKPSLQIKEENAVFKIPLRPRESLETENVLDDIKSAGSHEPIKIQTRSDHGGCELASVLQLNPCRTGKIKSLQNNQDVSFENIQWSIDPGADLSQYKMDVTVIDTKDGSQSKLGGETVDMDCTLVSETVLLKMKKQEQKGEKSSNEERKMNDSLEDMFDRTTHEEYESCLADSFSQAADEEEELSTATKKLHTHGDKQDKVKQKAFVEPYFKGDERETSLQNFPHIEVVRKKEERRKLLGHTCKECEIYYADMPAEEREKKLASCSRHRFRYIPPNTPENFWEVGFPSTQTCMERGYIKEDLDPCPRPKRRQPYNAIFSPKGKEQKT
# Sequence of UniProt P35249 (P35249 whole entry, looked up): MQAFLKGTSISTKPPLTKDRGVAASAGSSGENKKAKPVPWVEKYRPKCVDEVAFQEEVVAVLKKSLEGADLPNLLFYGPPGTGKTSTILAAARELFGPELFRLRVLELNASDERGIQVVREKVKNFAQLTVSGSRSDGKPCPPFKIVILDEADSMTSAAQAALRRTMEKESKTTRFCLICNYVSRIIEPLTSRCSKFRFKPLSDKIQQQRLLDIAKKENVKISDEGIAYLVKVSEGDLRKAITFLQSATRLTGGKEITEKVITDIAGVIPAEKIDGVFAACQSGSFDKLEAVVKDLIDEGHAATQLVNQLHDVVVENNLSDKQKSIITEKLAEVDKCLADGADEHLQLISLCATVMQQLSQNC
Target,log2 fold change [1],log2 fold change [2],log2 fold change [3],log2 fold change [4],log2 fold change [5]
RAC2 (UniProt P15153),-0.073 (inactive),-0.25 (active),0.024 (inactive),0.102 (inactive),0.024 (inactive)
RNF149 (UniProt Q8NC42),0.036 (inactive),0.098 (inactive),0.013 (inactive),0.015 (inactive),–
QTRT2 isoform 4 (UniProt Q9H974),0.004 (inactive),0.079 (inactive),-0.011 (inactive),-0.007 (inactive),0.022 (inactive)
RBM5 (UniProt P52756),0.036 (inactive),-0.427 (active),0.072 (inactive),-0.056 (inactive),0.023 (inactive)
RRM1 (UniProt P23921),0.011 (inactive),-0.227 (active),0.027 (inactive),-0.003 (inactive),-0.013 (inactive)
SERINC3 (UniProt Q13530),-0.027 (inactive),0.019 (inactive),-0.012 (inactive),0.017 (inactive),0.024 (inactive)
RDH14 (UniProt Q9HBH5),-0.072 (inactive),-0.318 (active),0.044 (inactive),0.004 (inactive),0.026 (inactive)
RFC3 (UniProt P40938),-0.01 (inactive),-0.365 (active),0.035 (inactive),0.006 (inactive),0.018 (inactive)
RPS18 (UniProt P62269),0.033 (inactive),0.081 (inactive),0.019 (inactive),0.007 (inactive),-0.02 (inactive)
RABL3 (UniProt Q5HYI8),0.031 (inactive),-0.126 (inactive),0.445 (inactive),-0.039 (inactive),0 (inactive)
RNF123 (UniProt Q5XPI4),0.014 (inactive),-0.385 (active),-0.016 (inactive),-0.002 (inactive),0 (inactive)
RBBP8 isoform 2 (UniProt Q99708),-0.035 (inactive),0.076 (inactive),-0.13 (inactive),-0.028 (inactive),-0.002 (inactive)
RPS4X (UniProt P62701),0.008 (inactive),0.106 (inactive),0.028 (inactive),0.015 (inactive),0.016 (inactive)
SASS6 (UniProt Q6UVJ0),0.015 (inactive),-0.381 (active),0.012 (inactive),0.021 (inactive),0.003 (inactive)
RHAG (UniProt Q02094),0.031 (inactive),-0.026 (inactive),0.153 (inactive),0.015 (inactive),-0.03 (inactive)
SDHA (UniProt P31040),0.007 (inactive),0.058 (inactive),-0.014 (inactive),-0.028 (inactive),-0.006 (inactive)
RECQL5 (UniProt O94762),-0.063 (inactive),-0.307 (active),-0.094 (inactive),0.03 (inactive),0.024 (inactive)
RAF1 isoform 2 (UniProt P04049),0.126 (inactive),-0.304 (active),0.024 (inactive),0.068 (inactive),-0.015 (inactive)
RANBP6 (UniProt O60518),0.013 (inactive),-0.345 (active),0.054 (inactive),0.041 (inactive),0.011 (inactive)
RALGAPA1 isoform 6 (UniProt Q6GYQ0),0.047 (inactive),0.034 (inactive),-0.054 (inactive),-0.027 (inactive),-0.022 (inactive)
RFWD3 (UniProt Q6PCD5),0.089 (inactive),-0.444 (active),0.061 (inactive),-0.027 (inactive),0.043 (inactive)
RPTOR (UniProt Q8N122),0.002 (inactive),-0.337 (active),0.048 (inactive),0.012 (inactive),-0.01 (inactive)
RBBP7 (UniProt Q16576),-0.005 (inactive),-0.091 (inactive),0.033 (inactive),-0.167 (inactive),0 (inactive)
RPL28 (UniProt P46779),0.012 (inactive),0.033 (inactive),0.008 (inactive),0.043 (inactive),0.007 (inactive)
RAB1B (UniProt Q9H0U4),0.025 (inactive),0.186 (inactive),0.007 (inactive),-0.039 (inactive),-0.011 (inactive)
SAR1A (UniProt Q9NR31),0.004 (inactive),0.056 (inactive),-0.077 (inactive),-0.039 (inactive),-0.089 (inactive)
RBBP7 isoform 2 (UniProt Q16576),-0.043 (inactive),0.03 (inactive),-0.012 (inactive),-0.068 (inactive),0.024 (inactive)

Target,log2 fold change [1],log2 fold change [2],log2 fold change [3],log2 fold change [4],log2 fold change [5]
SATB2 (UniProt Q9UPW6),0 (inactive),-0.347 (active),0.051 (inactive),-0.024 (inactive),0.036 (inactive)
RIOK1 (UniProt Q9BRS2),0.016 (inactive),-0.035 (inactive),0.358 (active),-0.02 (inactive),0.029 (inactive)
RNF40 (UniProt O75150),0.015 (inactive),-0.237 (active),0.032 (inactive),-0.007 (inactive),-0.022 (inactive)
RCOR1 (UniProt Q9UKL0),0.034 (inactive),-0.184 (inactive),-0.014 (inactive),-0.011 (inactive),0.009 (inactive)
RDH11 (UniProt Q8TC12),0.008 (inactive),0.038 (inactive),0.022 (inactive),-0.047 (inactive),0.014 (inactive)
RABGGTB (UniProt P53611),-0.058 (inactive),-0.286 (active),0.006 (inactive),-0.005 (inactive),-0.044 (inactive)
SCML2 (UniProt Q9UQR0),-0.099 (inactive),-0.243 (active),0.039 (inactive),0.037 (inactive),0.007 (inactive)
SCCPDH (UniProt Q8NBX0),-0.129 (inactive),0.34 (inactive),-0.19 (inactive),0.115 (inactive),0.087 (inactive)
RAE1 (UniProt P78406),0.007 (inactive),-0.126 (inactive),-0.022 (inactive),-0.062 (inactive),-0.024 (inactive)
RFC4 (UniProt P35249),0.013 (inactive),-0.423 (active),0.033 (inactive),0.008 (inactive),0.006 (inactive)
RFC2 (UniProt P35250),-0.027 (inactive),-0.506 (active),0.043 (inactive),-0.017 (inactive),0.004 (inactive)
RDH10 (UniProt Q8IZV5),-0.038 (inactive),-0.007 (inactive),0.006 (inactive),-0.042 (inactive),0.162 (inactive)
RAD54L2 (UniProt Q9Y4B4),0.119 (inactive),-0.487 (active),0.04 (inactive),0.01 (inactive),0.014 (inactive)
RNASEH2B (UniProt Q5TBB1),-0.016 (inactive),-0.377 (active),0.054 (inactive),-0.064 (inactive),0.011 (inactive)
RBM23 isoform 2 (UniProt Q86U06),0.121 (inactive),-0.334 (inactive),-0.019 (inactive),-0.113 (inactive),0.037 (inactive)
RPS29 (UniProt P62273),-0.105 (inactive),0.145 (inactive),-0.03 (inactive),0.205 (inactive),-0.085 (inactive)
REXO4 (UniProt Q9GZR2),0.03 (inactive),-0.127 (inactive),0.05 (inactive),-0.035 (inactive),0.067 (inactive)
RASA2 (UniProt Q15283),-0.007 (inactive),-0.275 (active),0.021 (inactive),-0.006 (inactive),0.023 (inactive)
RBM22 (UniProt Q9NW64),0.024 (inactive),-0.23 (active),0 (inactive),-0.053 (inactive),-0.023 (inactive)
RANBP2 (UniProt P49792),-0.01 (inactive),-0.343 (active),-0.004 (inactive),0.001 (inactive),-0.006 (inactive)
RALA (UniProt P11233),0.031 (inactive),0.129 (inactive),-0.062 (inactive),0 (inactive),-0.006 (inactive)
RBMX (UniProt P38159),-0.043 (inactive),0.065 (inactive),0.048 (inactive),-0.022 (inactive),0.008 (inactive)
RSU1 (UniProt Q15404),0.018 (inactive),0.15 (inactive),0 (inactive),0.034 (inactive),0.003 (inactive)
RXRB isoform 3 (UniProt P28702),0.067 (inactive),-0.757 (active),0.168 (inactive),0.07 (inactive),0.006 (inactive)
RARS (UniProt P54136),-0.004 (inactive),-0.309 (active),0.056 (inactive),-0.009 (inactive),0.024 (inactive)
RNF168 (UniProt Q8IYW5),0.056 (inactive),-0.313 (inactive),0.025 (inactive),-0.046 (inactive),0.042 (inactive)
SAMHD1 (UniProt Q9Y3Z3),-0.012 (inactive),-0.352 (active),-0.002 (inactive),0.032 (inactive),0.031 (inactive)
